Screening results deposited in PubChem BioAssay by several laboratories.
BoNT F protease = blocks Botulinum neurotoxin F light chain protease | Multiplex microsphere protease cleavage assay, flow cytometry | inhibition, % at 10 µM | hit rate 0.22% among 360,000 | AID 588497; in the data active means inhibition above about 35%, passing the limit was not always enough; inconclusive means no clear call, values can overlap the other calls
BoNT-A LC inh2 = blocks Botulinum neurotoxin A light chain protease; multiplex microsphere protease substrate cleavage, flow cytometry; inhibition, % at 10 µM; hit rate 0.17% among 360,000
Bead autofluor = flagged as autofluorescent in microsphere protease counterscreen | compound autofluorescence counterscreen, microsphere flow cytometry; active compounds read high | fluorescence intensity (concentration not given with the values) | hit rate 3.1% among 360,000 | AID 624483; in the data active means fluorescence intensity above about 16000; inconclusive means no clear call, values can overlap the other calls
BH1578 lux ind = quorum light induction in luxS cqsA deficient V. cholerae | V. cholerae BH1578 lux reporter, luminescence, 6 h | activation, % at 18.7 µM | hit rate 0.16% among 350,000 | AID 588436; in the data active means activation mostly above about 9.7%, no sharp cut-off; inconclusive means no clear call, values can overlap the other calls; inactive means mostly below about 3.7%
Anthrax LF prot = anthrax lethal factor protease inhibition | multiplex microsphere protease cleavage assay, LF | AID 588501 | P15917 | hit rate 0.12% among 360,000 | inhibition, % at 10 µM
Large screens that a line does not name were inactive. An excerpt weighted towards active compounds, which were near 3.5% of everything screened. Unless noted, no stated cut-off is given here; in the data, active means inhibition above about 30%; inconclusive means no clear call, values can overlap the other calls; inactive means below that.

Cc1noc(C)c1NC(=O)N(C)C[C@@H]1Oc2ccc(NC(=O)C3CCCCC3)cc2C(=O)N([C@@H](C)CO)C[C@H]1C	none
COc1ccc(NC(=O)CN(C)C(=O)Cn2cnc3c2c(=O)n(C)c(=O)n3C)cc1	Bead autofluor inconclusive
CSc1ccc(/C=C/C(=O)c2c(O)cc(C)oc2=O)cc1	BoNT F protease 45
CSc1ccc(/C=N/n2nnnc2N)cc1	Bead autofluor 22907
CCOC(=O)c1cnc(SC)nc1Nc1cccc2ccccc12	none
CCc1ccccc1NC(=O)CC1S/C(=N\c2nccs2)N(CC)C1=O (configuration not stated)	Bead autofluor 17187
CSc1nc(SCc2ccccc2)[nH]c(=O)n1	none
COc1ccc(C(=O)c2ccccc2)c(O)c1	Bead autofluor 23016
CCn1c(SCC(=O)N2CCCc3ccccc32)nc2c1c(=O)n(C)c(=O)n2C	BoNT-A LC inh2 inconclusive, Bead autofluor 22886
CCCn1c(SCC(=O)NCCc2ccc(OC)c(OC)c2)nc2c1c(=O)n(C)c(=O)n2C	Bead autofluor 18189
CCc1cc(OCCCSc2nc(C)cc(=O)[nH]2)ccc1Cl	BoNT-A LC inh2 inconclusive, Bead autofluor 24555
COc1cc(CNc2ncnc3c2ncn3[C@H]2CN(Cc3cccc4ccccc34)C[C@@H](CO)O2)cc(OC)c1OC	none
c1ccc(-n2cnc3cc(NCc4cccs4)ccc32)cc1	BoNT-A LC inh2 inconclusive, Bead autofluor 23254
O=c1c(O)c(-c2cccs2)oc2ccc(Cl)cc12	BoNT-A LC inh2 35, Anthrax LF prot 32
CCOC(=O)c1ccc(N2C(=O)c3n[nH]c(C)c3C2c2ccc(OC)c(OC)c2)cc1 (configuration not stated)	BoNT-A LC inh2 inconclusive, Bead autofluor 19224
CC(C)(C)c1ccc(C(=O)Nn2c(CCC(=O)O)ccc2-c2cccs2)cc1	Bead autofluor 17160
COc1ccc(-c2cc3c(=O)n(CC(=O)N4CCN(C)CC4)ncn3n2)cc1	none
O=C(O)CCn1c(=O)sc2ccccc21	none
Cc1ccc(Nc2nc(N)nc(CN3CCN(Cc4ccc5c(c4)OCO5)CC3)n2)cc1Cl	Bead autofluor 23185
O=C(Nc1cc(C(F)(F)F)ccc1-n1cncn1)c1ccc(Br)cc1	Bead autofluor 24053
CCC(C)NC(=O)c1ccc(CS(=O)(=O)Cc2ccc(Cl)cc2)o1 (configuration not stated)	Bead autofluor 23433
CCOC(=O)c1sc(NC(=O)CCN2C(=O)c3ccccc3C2=O)c(C(=O)OCC)c1C	none
CCN(CC(=O)NCc1ccc(F)cc1)C(=O)CCNS(=O)(=O)c1cccc(C)c1	none
O=C(O)c1ccccc1NC(c1ccccc1)c1ccc(Cl)cc1 (configuration not stated)	BoNT F protease inconclusive
C[C@H](CO)N1C[C@H](C)[C@@H](CN(C)S(C)(=O)=O)Oc2c(NC(=O)Nc3ccc4c(c3)OCO4)cccc2C1=O	none
COc1cc(C(=O)O)ccc1OCc1c(C)noc1C	Bead autofluor 21283
CN(c1ccccc1)C(c1ccc(F)cc1)c1nnnn1C1CCCC1 (configuration not stated)	BoNT-A LC inh2 inconclusive, Bead autofluor 23833
C=CCNC(=S)Nc1ccccc1	none
Cc1c2c(nc3c(C(=O)NC4CC4)cnn13)CCCC2	Bead autofluor 21129
Cn1nc(C(=O)NCCOc2ccccc2)c2ccccc2c1=O	none
COc1cc(NC(=S)N2CCC(C(O)(c3ccccc3)c3ccccc3)CC2)cc(OC)c1	none
Cc1cccc(NS(=O)(=O)c2ccc(C)c(C(=O)NCc3ccncc3)c2)c1	none
Cc1cc(=O)[nH]c(SCCCOc2ccccc2Cl)n1	Bead autofluor 20446
Cc1ccc(/C=C/C(=O)NCc2ccc(S(N)(=O)=O)cc2)o1	none
O=c1c(=NNc2ccccc2Cl)c(=O)c2ccccc12	none
CC1(C)NC(=O)N(CC(O)COc2ccccc2C(=O)Nc2ccccc2)C1=O (configuration not stated)	Bead autofluor 23718
Cc1ncoc1C(=O)Nc1ccc(Oc2ccccc2)cc1	Bead autofluor 19937
COc1ccc(C)cc1NC(=O)NC1CCN(Cc2ccccc2)CC1	none
Cc1c(C(=O)NCc2ccccc2)sc(=O)n1Cc1ccccc1F	none
Cc1ccc(C2=NS(=O)(=O)N(C)C(C(=O)Nc3cc(C)n(CC(=O)N4CCC(C)CC4)n3)=C2)cc1	none
Cc1ccc(C(=O)N2CCCC(Nc3ccc(F)cc3)C2)cc1C (configuration not stated)	none
CCOC(=O)c1cnn(-c2nc(-c3ccccc3)cs2)c1C(F)(F)F	none
CCC1(c2ccc(F)cc2)NC(=O)N(CC(=O)N2c3ccccc3CC2C)C1=O (configuration not stated)	none
O=C(Nc1sc2c(c1C(=O)O)CCCC2)c1cccs1	Bead autofluor 24122
CC(=O)c1cc(F)c(N2CCCC2)cc1C	none
CC1=C(C(=O)N2CCOCC2)CC(CC(=O)NCCc2ccccn2)C(=O)N1Cc1ccccc1 (configuration not stated)	none (no result: BH1578 lux ind)
COc1cc(C)c(CN2CCSCC2)cc1C	none
CC(=O)NC12CC3CC(C)(C1)CC(NC(C)=O)(C3)C2	BoNT-A LC inh2 inconclusive, Bead autofluor 23165
COC(=O)[C@H](C)NC(=O)NC(C)CCc1ccccc1 (some centres not stated)	Bead autofluor 21607
CCOc1ccc(C(=O)N(CN2CCCC2=O)c2ccccc2)cc1	BoNT-A LC inh2 inconclusive, Bead autofluor 19439
Cc1ccc(S(=O)(=O)Cc2ccc(C(=O)NCCCN3CCCC3=O)o2)cc1	Bead autofluor 20958
COc1cccc([C@@H]2CC=C(C(=O)O)[C@H](c3ccccc3F)N2S(=O)(=O)c2ccc(C)cc2)c1	none
COc1ccc2cc(CN(C(=O)Nc3ccccc3)C3CCCC3)c(=O)[nH]c2c1	Bead autofluor 23679
CC1(C)OC(=O)N(c2ccccn2)C1(C)O (configuration not stated)	none
CC(=O)Nc1ccc(CN(C)c2c(C)nc3ccc(C(=O)N4CCN(C(=O)c5ccco5)CC4)cn23)cc1	none
CC(=O)c1cccc(OCC(O)CN2CCN(C(=O)c3ccco3)CC2)c1 (configuration not stated)	none
COc1cc2[nH]c(=S)n(C3CC3)c(=O)c2cc1OC	none
CCN(c1ccc(OC)cc1)S(=O)(=O)c1ccc2c(c1)CCN2C(=O)CCC(=O)O	Bead autofluor 16864
Cc1n(CC(O)COCc2ccccc2)c2ccccc2[n+]1C (configuration not stated)	Bead autofluor 23714
COc1ccc(CCN2C(=O)c3cccc4cccc(c34)C2=O)cc1OC	Bead autofluor 17334
O=C(COc1ccc(Cl)cc1)Nc1ccc2c(c1)nc1n2CCOC1	none
CCCc1cc(=O)n2[nH]c(C(F)(F)F)nc2n1	none
Cc1cccc(C)c1Nc1nnc(SCc2cc([N+](=O)[O-])cc3c2OCOC3)s1	Bead autofluor 16667
